# Results published in PubChem BioAssay AID2762 (National Center for Advancing Translational Sciences (NCATS), 2010).
# Results filed as inconclusive are left out. Activity calls are given as the source filed them. Calls come from the whole dose curve; as a rule, active = well fitted inhibition curve with a large enough effect; inconclusive = small, poorly fitted or top-dose-only effect, or effect the other way; inactive = no such curve, though single readings can be large or run the other way.
# Target: Nuclear receptor ROR-gamma (Mus musculus) (UniProt P51450)
# Sequence (P51450 whole entry, looked up): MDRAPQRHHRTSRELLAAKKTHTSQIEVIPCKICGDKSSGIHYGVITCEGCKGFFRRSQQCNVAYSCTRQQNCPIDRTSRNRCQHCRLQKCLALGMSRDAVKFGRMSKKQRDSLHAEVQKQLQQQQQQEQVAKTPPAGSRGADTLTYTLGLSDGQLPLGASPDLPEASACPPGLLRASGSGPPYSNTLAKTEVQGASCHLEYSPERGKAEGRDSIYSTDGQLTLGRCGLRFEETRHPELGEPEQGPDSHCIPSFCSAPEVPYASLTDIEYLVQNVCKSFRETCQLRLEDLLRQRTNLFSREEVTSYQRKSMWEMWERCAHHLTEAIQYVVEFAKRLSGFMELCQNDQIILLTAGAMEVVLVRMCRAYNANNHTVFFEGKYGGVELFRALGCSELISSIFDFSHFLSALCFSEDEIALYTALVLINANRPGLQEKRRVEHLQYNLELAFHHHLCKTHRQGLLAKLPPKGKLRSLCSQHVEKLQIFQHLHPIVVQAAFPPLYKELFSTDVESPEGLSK
# Test: Concentration response confirmation assay for inhibitors of ROR gamma transcriptional activity
# Conditions: Drosophila S2 Gal4-RORgamma UAS-luciferase, 20 h; series mostly up to 46.1 µM
# Procedure, shortened: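 A Gal4/UAS one-hybrid system in insect cells: metallothionein-promoter Gal4–ROR gamma fusion plus Photinus luciferase reporter. Copper sulfate 700 uM final, 20 hr ambient incubation, luminescent detection after 10 min with reagent.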
row,Compound,Potency
1,c1ccc(Cn2c(-c3ccccc3)c[n+]3c2SCCC3)cc1,inactive
2,Cc1ccc(Oc2nc(-c3ccccn3)nc3ccccc23)cc1,396 nM (active)
3,CCC(C)[C@H](NC(=O)NCc1ccco1)C(=O)O (some centres undefined),inactive
4,Oc1ccc(COCc2ccccc2)c2cccnc12,1580 nM (active)
5,Cc1cc(C)c2sc(NC(=O)c3ccc(N4C(=O)CCC4=O)cc3)nc2c1,70.5 nM (active)
6,Clc1ccccc1/C=N/NC1=Nc2cccc3cccc1c23,199 nM (active)
7,O=C(CCCN1C(=O)/C(=C/c2ccccc2Cl)SC1=S)NNC(=O)c1ccc(Cl)cc1Cl,1580 nM (active)
8,C=C(C)c1cccc(C(C)(C)NC(=O)N2CCN(CC)CC2)c1,inactive
9,CCOC(=O)Cc1ccc(NC(=O)c2ccc(C(C)(C)C)cc2)cc1,inactive
10,Cc1ccc2nc(-c3ccc(NC(=O)COC(=O)c4ccc(=O)[nH]c4)cc3)sc2c1,1410 nM (active)
11,COc1ccc(OC)c(/C=C2\SC(=S)N(C(C(=O)O)c3ccccc3)C2=O)c1 (centres undefined),inactive
12,CC(C)(C)c1ccc(-c2noc(CCC(=O)Nc3cccnc3)n2)cc1,99.6 nM (active)
13,O=c1c2cc(Br)ccc2[nH]c(=S)n1Cc1cccnc1,11200 nM (active)
14,COc1ccc(-c2cc(C(F)(F)F)nc(S(=O)(=O)CCCC(=O)Nc3cccnc3Cl)n2)cc1OC,11200 nM (active)
15,Cc1ccc(C)c(/C=N/n2cc(-c3ccccc3)[nH]c2=S)c1,791 nM (active)
16,O=C(O)/C=C/C(=O)Nc1ccccc1SC(F)(F)F,inactive
17,Cc1nn(-c2ccccc2)c(C)c1C(=O)Nc1nnc(-c2ccco2)o1,996 nM (active)
18,Cc1cc(C)nc(-n2nc(C)cc2NC(=O)CNC(C)c2ccccc2)n1 (centres undefined),6280 nM (active)
19,CCOC(=O)c1sc(NC(=O)c2ccc(S(=O)(=O)N(C)C)cc2)nc1C,79.1 nM (active)
20,O=C(NC(=S)Nc1nc(-c2ccc(Br)cc2)cs1)c1cccnc1,inactive
21,Cc1cc(NC(=S)NC(=O)/C=C/c2ccc(S(=O)(=O)N3CCOCC3)cc2)ccc1Br,7050 nM (active)
22,COc1ccc(C(=O)/C=C/c2ccc(OC)cc2OC)c(O)c1,888 nM (active)
23,CCn1nc(C)c(CN2CCC(n3nccc3NC(=O)c3ccc4c(c3)OCO4)CC2)c1C,inactive
24,O=S(=O)(NCc1ccccn1)C(F)(F)F,7050 nM (active)
25,CCOc1ncccc1C(=O)OCC(=O)Nc1ccc(-c2nc3ccc(C)cc3s2)cc1,396 nM (active)
26,COc1cccc2cc(-c3n[nH]c(=S)n3C)oc12,15800 nM (active)
27,COc1cccc(-c2cc(C(=O)N3CCc4ccccc4C3)[nH]n2)c1,inactive
28,CCN1CCCc2cc(CN(CCN3CCOCC3)C(=S)Nc3ccc(C)cc3)ccc21,9960 nM (active)
29,Oc1ccccc1-c1cc(-c2ccc3c(c2)OCCO3)n[nH]1,11200 nM (active)
